Laboratory results taken from PubChem BioAssay (NCI).
About 79,000 compounds went through this panel and 15% of them were active in at least one assay; those are over-represented in the sample as a whole. Rule as the data show it: active = growth inhibition above about 70%; inactive = the rest.

Key:
[1] = NCI Yeast Anticancer Drug Screen. Data for the rad50 strain (AID 155);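 also: 0% = growth of vehicle-only cultures of the same strain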; conditions: S. cerevisiae rad50 strain growth inhibition; at 50.0 µM; active compounds read high
Outline: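 Genetically altered yeast (DNA repair pathway); compound treatment; growth inhibition vs vehicle ctrl.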

[2] = NCI Yeast Anticancer Drug Screen. Data for the mec2-1 strain (AID 157); conditions: S. cerevisiae mec2-1 strain, at 50.0 µM, active compounds read high
Outline: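 Vehicle-treated cultures served as reference for growth inhibition of compound-exposed mec2-1 yeast.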

[3] = NCI Yeast Anticancer Drug Screen. Data for the sgs1 mgt1 strain (AID 161);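 also: 0% = growth of cultures given vehicle only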; conditions: S. cerevisiae sgs1 mgt1 strain, at 50.0 µM, active compounds read high
Outline: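 Test agents were incubated with a DNA-repair-mutant yeast strain. Growth was then read and compared against vehicle-treated controls.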

[4] = NCI Yeast Anticancer Drug Screen. Data for the cln2 rad14 strain (AID 165);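 also: 0% = growth equal to vehicle treated cultures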; conditions: S. cerevisiae cln2 rad14 strain, at 50.0 µM, active compounds read high
Outline: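 Each compound was tested on cln2 rad14 yeast. Inhibition of growth was calculated against vehicle-exposed controls.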

[5] = NCI Yeast Anticancer Drug Screen. Data for the bub3 strain (AID 167); conditions: S. cerevisiae bub3 mutant strain, at 50.0 µM, active compounds read high
Outline: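 Yeast carrying a defined mutation is treated with each compound, and growth is compared with that of vehicle-exposed cells to give inhibition.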

[6] = NCI Yeast Anticancer Drug Screen. Data for the mlh1 rad18 strain (AID 175); conditions: S. cerevisiae mlh1 rad18 strain growth inhibition; at 50.0 µM; active compounds read high
Outline: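 Vehicle-treated cultures served as the reference for growth inhibition in a yeast strain carrying DNA damage repair alterations exposed to each compound.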

Measured: growth inhibition

COC1(C)O[C@@]2(C)c3ccccc3C(=O)[C@@]2(c2ccccc2)O1 (stereo not given in full)
inactive: [1] -3.35% | [2] -0.05% | [3] 13.1% | [4] -11.5% | [5] 5.4% | [6] 18.5%

O=C1OC(=O)C2=C1CCCC2
inactive: [1] 8.05% | [2] -18.9% | [3] 18.8% | [4] -1.15% | [5] -18% | [6] 6.7%

CCOC(=O)/C(C#N)=C\C1(C)CCC(C)=CO1 (stereo not given)
inactive: [1] -1.8% | [2] -8.65% | [3] -7.9% | [4] -31.6% | [5] -4.85% | [6] -3.25%

CCCCCCCCCCC(=O)OCC
inactive: [1] -30.2% | [2] 0.65% | [3] -21.4% | [4] -1.85% | [5] 1.2% | [6] -32.8%

N#Cc1cc([N+](=O)[O-])ccc1NC(=O)/C(=N\NC(=O)c1ccncc1)C(c1cnc2ccc([N+](=O)[O-])cc2n1)[N+](=O)[O-] (stereo not given)
inactive: [1] 8.6% | [2] 11.4% | [3] -11.1% | [4] -16.1% | [5] 25.4% | [6] 2.75%

CCOC(=O)CCC(NC(=O)c1ccc(Nc2nc3cc(C(F)(F)F)ccc3nc2C(=O)OCC)cc1)C(=O)OCC (stereo not given)
inactive: [1] -20.1% | [2] 0.55% | [3] -14.3% | [4] -1.85% | [5] -10% | [6] 4.9%

NC(CCCC(N)C(=O)c1ccccc1)C(=O)c1ccccc1 (stereo not given)
inactive: [1] -13.7% | [2] 2.35% | [3] -1.5% | [4] -15.5% | [5] -11.3% | [6] 3.35%

CON(C)CCOC(=O)c1ccc([N+](=O)[O-])cc1
inactive: [1] -5.25% | [2] 4.15% | [3] -2.6% | [4] -21.4% | [5] 3.95% | [6] 27.2%

Cc1nc2ccccc2c(Br)c1Br
inactive: [1] 14.5% | [2] 7.35% | [3] 3.55% | [4] 11.2% | [5] -4.05% | [6] 6.5%

C/C(=N\NC(=S)N(C)C)c1nc2ncccc2[nH]1
inactive: [1] -44.1% | [2] -24.1% | [3] -64.8% | [4] -1.5% | [5] 18.7% | [6] -19.1%

Cc1ccc([N+](=O)[O-])c(N)n1
inactive: [1] 3.25% | [2] -5.65% | [3] -2.45% | [4] 2.3% | [5] 3.8% | [6] 1.3%

OCC(O)C(O)C(O)c1nn(-c2ccccc2)c2nc3ccc(Cl)cc3nc12 (stereo not given)
inactive: [1] -0.8% | [2] 9% | [3] 6.05% | [4] -3.8% | [5] 9.25% | [6] 5.3%

CCOC(=O)CCC(C(=O)OCC)N1C(=O)c2ccccc2C1=O (stereo not given)
inactive: [1] 1% | [2] 6.75% | [3] 8.25% | [4] 11.8% | [5] 23.8% | [6] -1.7%

COC1OC2COC(c3ccccc3)OC2C(O)C1N=[N+]=[N-] (stereo not given)
inactive: [1] 3.4% | [2] 0.7% | [3] -1.35% | [4] -19.9% | [5] -4.4% | [6] 7.9%

CCN1CCCN(CC)C1=O
inactive: [1] 6.1% | [2] 4.15% | [3] -4.4% | [4] -30.4% | [5] -0.45% | [6] 0.1%

O=C1NC(Cc2ccccc2)C(=O)N2CCCC12 (stereo not given)
inactive: [1] 2.55% | [2] -6.75% | [3] -12.2% | [4] -18.1% | [5] -1.15% | [6] 3.35%

COn1c(-c2ccccc2)nc2c1C(=O)N(C)CN2C
inactive: [1] -14.2% | [2] 1.7% | [3] 7.3% | [4] -47.8% | [5] -6.9% | [6] 5.4%

COc1ccc(C(O)C(NCc2ccccc2)c2ccccc2)cc1 (stereo not given)
inactive: [1] 7.75% | [2] -7.3% | [3] 13.2% | [4] 11.8% | [5] 2.55% | [6] 23.9%

Cc1cccc(-c2c3ccccc3cc3c2ccc2ccccc23)c1
inactive: [1] 11.9% | [2] -5.35% | [3] -3.55% | [4] -13.8% | [5] 8.7% | [6] -2.65%

C1CC[N+]2(CC1)CCCCC2
inactive: [1] 0.1% | [2] 9.4% | [3] -0.55% | [4] 14.2% | [5] 23.1% | [6] -0.45%

CC1=NN(c2cc(Cl)c(S(=O)(=O)O)cc2Cl)C(=O)C1N=Nc1ccc(S(=O)(=O)O)cc1 (stereo not given)
inactive: [1] -6.3% | [2] -19.8% | [3] -8% | [4] 2.05% | [5] -5.8% | [6] -0.9%

CN(C)CCC(OC(=O)c1ccccc1Cl)c1ccccc1 (stereo not given)
inactive: [1] -6.9% | [2] 10.1% | [3] 13.7% | [4] 17.2% | [5] 8.75% | [6] 13.1%

O=C1CN(CCN2CCCCC2)CC(=O)N2CCCCN12
inactive: [1] -32% | [2] -7.15% | [3] -8.65% | [4] 9.2% | [5] -5.75% | [6] -10.8%

Cc1sc2nc3n(c(=O)c2c1C)N=C(c1ccc(Cl)cc1)CS3
inactive: [1] 6.6% | [2] -11.2% | [3] -6.65% | [4] 9.2% | [5] -0.8% | [6] -16.2%

O=C(O)C1CCC(=O)N1Cc1csc(-c2ccccc2)n1 (stereo not given)
inactive: [1] -23.8% | [2] -19.6% | [3] -1.45% | [4] -19.6% | [5] -7.15% | [6] 2.7%

Oc1[nH]c2ccccc2c1N=NC(=S)Nc1ccccc1Cl
inactive: [1] -8.2% | [2] -2.3% | [3] 46.5% | [4] 36.2% | [5] 21.8% | [6] 26.2%

O=C1c2ccccc2C(=O)C2C3c4ccccc4C(c4ccccc43)C12 (stereo not given)
inactive: [1] -60.4% | [2] -61% | [3] -53.8% | [4] -9.2% | [5] -54.7% | [6] -57.5%

CC(=O)NC1C(OC(C)=O)OC(COC(c2ccccc2)(c2ccccc2)c2ccccc2)C(O)C1OC(C)=O (stereo not given)
inactive: [1] 63.9% | [2] 47.5% | [3] 5% | [4] 41.2% | [5] 47.2% | [6] 44%

CS(=O)(=O)c1ccc2c(c1)-c1ccc([N+](=O)[O-])cc1C2=O
inactive: [1] 12.7% | [2] 8.8% | [3] 6.3% | [4] 1.65% | [5] -4% | [6] -0.9%

CC1=NN(C(=O)CC(=O)N(C(=O)c2ccccc2Cl)c2ccc(C)cc2)C(=O)C1N=Nc1ccc([N+](=O)[O-])cc1 (stereo not given)
inactive: [1] 46.2% | [2] 29.9% | [3] 47.5% | [4] 27.3% | [5] 54.1% | [6] 46.1%

O=C(O)CCC(=O)NNC(=O)CCC(=O)O
inactive: [1] 16.2% | [2] -2.45% | [3] 4.15% | [4] -8.45% | [5] 14.3% | [6] -22.4%

CCC1(C(=O)O)OC1(C)c1cccs1 (stereo not given)
inactive: [1] -40% | [2] -8.95% | [3] -3.35% | [4] -27.1% | [5] 10.5% | [6] 2%

COCCNC(=O)C1C(=O)C(=O)N(CCOC)C1=O (stereo not given)
inactive: [1] -17.8% | [2] -7.65% | [3] -17.2% | [4] -4.25% | [5] -19.6% | [6] -3.5%

COc1ccc(N)c(C(O)CCNC(C)=O)c1 (stereo not given)
inactive: [1] -20.1% | [2] -23.2% | [3] -25.9% | [4] -7.5% | [5] -43.5% | [6] -38.8%

O=C1C(=Cc2ccccc2)C(=O)c2ccccc21
inactive: [1] 2.55% | [2] 25.6% | [3] 8.65% | [4] -17.6% | [5] 24.7% | [6] 9.3%

CC(C)CCc1ccc(O)cc1
inactive: [1] 5% | [2] -10.9% | [3] -27.2% | [4] -31.9% | [5] 0.65% | [6] -5.15%

CCC/C(Cl)=N/OC(=O)Nc1cc(C(F)(F)F)ccc1OC
inactive: [1] -34.1% | [2] 17.6% | [3] 5.8% | [4] 8.5% | [5] 40.6% | [6] 21.3%

O=c1cnn(C2OC(CO)C(O)C2O)c(=S)[nH]1 (stereo not given)
inactive: [1] -4.45% | [2] -1.45% | [3] 28.6% | [4] 1.25% | [5] 26.1% | [6] -96.5%

CCOc1cccc(N(CC)CC)c1
inactive: [1] 33.9% | [2] 2.05% | [3] -20% | [4] -64.5% | [5] -14.2% | [6] 13.4%

Oc1ccccc1-c1nnc2n1N=C(c1ccc(-c3ccccc3)cc1)CS2
inactive: [1] 32.5% | [2] -12.3% | [3] 23.4% | [4] 20.3% | [5] -6.95% | [6] 7.55%
